Publication PMC12864922, “TDP-43 directly inhibits mRNA accumulation in neurites through modulation of mRNA stability”
The full ranking holds about 9,900 sequences; the median of “r (bound/input frequency ratio)” is about 0.7, and the highest 2% start at about 6.5. What follows is part of a selection rich in the highest values, with near analogues and random picks from the rest.

B1: ENSMUSG00000004113.145|Cacna1b (ssRNA)
RNA: GGGAGUUCUACAGUCCGACGAUCGCUUCGAUAUCCGCAUGCUAAAAUAGCACAUGUAUGUAGAGAUGCGCUCAAGGGCCUGCCUUUCACCUACACUGUCACCAUAACAGGGACCAAAUCUGGAGGAUGUCCUUGCUGUUGAUUCUGGUUUUCAGUCACAACACUUUCACUGUUUGUCAUUUCUAUGUAGUUGAUCUAGAAAAAGCAGAAAUCAAAACAGGAAAGGAAAUGUUUGUGUAACUUUAAAAAAAAAGUCAACAUGUAGGAAGGUCUCCAUUUUGCAUUGUUUCUGUGUCUUGUAUGCCUCUUGCGGUCGCACUAGUGUGGAAUUCUCGGGUGUCAAGG
B2: ENSMUSG00000031028.502|Tub|9:15;46:52 (ssRNA)
RNA: GGGAGUUCUACAGUCCGACGAUCGCUUCGAUAUCCGCAUGCUACAAGUAAGCACACACCCUCUGGGAAGACAGGAGUCGGAAGCCAAGCACACACGCAACAGUCUGGAAGAGAGCUUUUGGUAAUCAUACCGUCUUCAGUGACAAGGCAACAAUGCUGUAAAGUGGGUUUGUUUGGUUUUGUUUUUUCUUUCUCUUUUAUGGAAAUGGCAGGUCUAUUUGCCUCAAACGUUAUGUAGAAGUAGUUCUAAGUUUAACAAGCAAUAGAGAUGACUGCUUAGCUAGGAUCUGCAGGGAGCUCUGCUCUCUUGCGGUCGCACUAGUGUGGAAUUCUCGGGUGUCAAGG
B3: ENSMUSG00000031028.254|Tub|5:10 (ssRNA)
RNA: GGGAGUUCUACAGUCCGACGAUCGCUUCGAUAUCCGCAUGCUAUGCCACACACCCAUCUGUGAGAAGCUUCUUGGAGCUGAGACACCAGAGGGAAGCAAAGAGCAUUUAGACAUUGCUUUUUGCUUUGAAAUAGAUAUGUUUGGAAACGCUAAGUAGAAGUUUAAAAAGUAGAGUCAUGUAGAGUCAUGCUUUGAAUAUGUGGGUCAUGCUUUAGAUAUGAAGAGGCUAUGCAGGUAAGGAGGCUGGAUUGAUGUAAAUGGAAGUAGUACUUUAAGAAAGCUCUAGAUUUCCCAGGUUGGACACUCUUGCGGUCGCACUAGUGUGGAAUUCUCGGGUGUCAAGG
B4: ENSMUSG00000090935.680|Synj2bp|248:252 (ssRNA)
RNA: GGGAGUUCUACAGUCCGACGAUCGCUUCGAUAUCCGCAUGCUAUUGAGAUUCACCACUGUCAGGAGCUCUCUCUCUCUGCUUAGAAUCAUCCAGACAGCGGGCUGGUCAGCCCACAUUAAAUAAGAACAUGUGGGACUAGAAUUCAGUCAACAAUGACAUGUUUCAUCAGGUGGUUAAAAUGUACAGAUUCUGUUGGAAAUGUUCCAUGGUAUUUCAAUAGCCAGAAUGAAGAACUGGGCUAAGUCCAGAGCUCUGCUCUCUGAGCAUCUGCCCCAGAUACAGAGGCAGACAUACAAGUGGAACUCUUGCGGUCGCACUAGUGUGGAAUUCUCGGGUGUCAAGG

Target: TDP-43 (Homo sapiens, UniProt Q13148 1-414)
Sequence (Q13148 whole entry): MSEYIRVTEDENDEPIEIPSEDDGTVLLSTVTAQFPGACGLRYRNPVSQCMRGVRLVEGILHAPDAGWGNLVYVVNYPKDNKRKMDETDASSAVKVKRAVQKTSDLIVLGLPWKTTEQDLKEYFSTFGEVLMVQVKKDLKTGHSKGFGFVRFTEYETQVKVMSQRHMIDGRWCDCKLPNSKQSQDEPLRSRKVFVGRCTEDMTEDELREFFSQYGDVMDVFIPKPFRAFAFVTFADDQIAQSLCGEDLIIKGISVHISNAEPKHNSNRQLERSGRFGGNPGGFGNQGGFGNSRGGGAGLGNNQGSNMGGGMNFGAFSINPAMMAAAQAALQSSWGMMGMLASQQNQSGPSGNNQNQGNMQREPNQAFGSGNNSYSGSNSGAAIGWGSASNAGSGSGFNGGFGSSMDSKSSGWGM
Experiment: RNA Bind-n-Seq with designed 260-mer pool; 25 mM Tris-HCl, 150 mM KCl, 3 mM MgCl2, BSA (printed 500 mg/mL), 20 units/mL SUPERase IN; pH not stated; 500 nM RNA pool, 1 h, 4 C; TDP-43 5, 50, 500 nM; high values mean tight binding
Conditions: protein: recombinant; tags: SBP (GST cleaved off with PreScission; pGEX-GST-SBP)
In short: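 Binding (R) is the ratio of each oligo's mapped-read-normalized abundance in the bound fraction to its abundance in the input. To obtain it, SBP-tagged recombinant TDP-43 (5, 50 or 500 nM) on streptavidin beads was incubated with 500 nM of an in vitro-transcribed 260-nt 3′ UTR oligo pool for 1 h at 4 °C in 25 mM Tris-HCl, 150 mM KCl, 3 mM MgCl2, BSA and SUPERase IN. The RNA retained after washing was released with biotin, then reverse transcribed, amplified by PCR and sequenced.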

Binder | binding signal
B1 | 0.241 R (bound/input frequency ratio)
B2 | 0.277 R (bound/input frequency ratio)
B3 | 1.12 R (bound/input frequency ratio)
B4 | 0.197 R (bound/input frequency ratio)
